Measured values reported in PubChem BioAssay (EPA / NIEHS).
Values joined by “and” are separate entries in the source; they are usually repeats but may differ in a detail not shown here. Equal entries are not always repeated. The source holds several records for some structures; these can differ, active in one and inactive in another. Active and inactive are the calls of the source. Rule for the calls: active = hit-call score of the fitted dose curve at least 0.9, where 1 is the maximum; inactive = score below 0.9.

Assays:
[1] = ATG_E_Box_CIS: Attagene CIS-FACTORIAL HepG2 Assay for human Enhancer Box (E-box) (AID 2282936); details: HepG2 E-box cis-reporter transcription, actives raise or lower the signal
Procedure, shortened: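 Cells: HepG2 (human liver), transient MRTU transfection. Exposure 24 h. RNA → oligo(dT) RT → PCR → 6-FAM label → HpaI → CE. Activity fitted both directions relative to DMSO.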

[2] = ATG_M_61_CIS: Attagene CIS-FACTORIAL HepG2 Assay for M61 Transcription Factor (Internal Marker) (AID 2282937); details: HepG2 Attagene CIS-FACTORIAL M61 internal marker reporter; actives raise or lower the signal
Procedure, shortened: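 HepG2 cells transiently transfected with multiplexed cis-promoter reporter units reporting endogenous transcription factor activity, measured 24 h after dosing. Reporter mRNA quantified by RT-PCR and capillary electrophoresis; bidirectional fit against DMSO baseline.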

[3] = ATG_EGR_CIS: Attagene CIS-FACTORIAL HepG2 Assay for human Early Growth Response 1 (EGR1) (AID 2282938); details: HepG2 Attagene CIS-FACTORIAL EGR reporter mRNA; actives raise or lower the signal
Procedure, shortened: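 HepG2 cells transiently transfected with cis-element-driven multiplexed reporter units, dosed for 24 h. EGR1-element reporter mRNA quantified by RT-PCR, 6-FAM labelling, HpaI digestion and capillary electrophoresis; bidirectional fit versus DMSO.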

[4] = ATG_M_19_CIS: Attagene CIS-FACTORIAL HepG2 Assay for M19 Transcription Factor (Internal Marker) (AID 2282939); details: HepG2 Attagene CIS-FACTORIAL M19 internal marker reporter; actives raise or lower the signal
Procedure, shortened: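 HepG2 cells transiently transfected with cis-regulated multiplexed reporter units, dosed 24 h. Reporter mRNA quantified by RT-PCR and capillary electrophoresis; internal background marker fitted bidirectionally versus DMSO.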

[5] = ATG_ERE_CIS: Attagene CIS-FACTORIAL HepG2 Assay for Estrogen Response Element (ERE) (AID 2282940); details: HepG2 ERE cis-reporter, Attagene RNA transcript; actives raise or lower the signal
Procedure, shortened: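 HepG2 cells transiently transfected with multiplexed cis-element reporter units, measuring endogenous transcription factor activity; ERE reporter mRNA quantified after 24 h exposure by RT-PCR, fluorescent labelling, HpaI digestion and capillary electrophoresis. Bidirectional change versus DMSO.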

[6] = ATG_Ets_CIS: Attagene CIS-FACTORIAL HepG2 Assay for human Erythroblast Transformation Specific (ETS) (AID 2282941); details: HepG2 ETS cis-reporter transcription, actives raise or lower the signal
Procedure, shortened: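 HepG2 cells transiently transfected with cis-promoter reporter transcription units were dosed for 24 h; reporter mRNA was measured by RT-PCR, 6-FAM primer extension, HpaI digestion and capillary electrophoresis, with bidirectional fitting against DMSO baseline.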

[7] = target: Hepatocyte nuclear factor 3-beta (Homo sapiens) (UniProt Q9Y261); experiment: ATG_FoxA2_CIS: Attagene CIS-FACTORIAL HepG2 Assay for human Forkhead box A2 (FOXA2) (AID 2282942); details: HepG2 cis-reporter transcription factor activity, 24 h; actives raise or lower the signal
Procedure, shortened: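 HepG2 transiently transfected with a multiplexed cis-promoter reporter library read endogenous FOXA2 activity. After 24 h compound exposure, reporter mRNA was quantified by RT-PCR, HpaI digestion and capillary electrophoresis. Bidirectional fit against DMSO.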

[8] = ATG_FoxO_CIS: Attagene CIS-FACTORIAL HepG2 Assay for human Forkhead box O (FoxO) (AID 2282943); details: HepG2 Attagene cis-reporter, FoxO element, mRNA; actives raise or lower the signal
Procedure, shortened: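 Human hepatoma HepG2 cells carry transiently introduced reporter transcription units controlled by cis promoter elements. Chemical treatment lasted 24 h, and mRNA signal was compared with DMSO.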

[9] = ATG_GATA_CIS: Attagene CIS-FACTORIAL HepG2 Assay for human GATA Binding Protein (AID 2282944); details: HepG2 GATA cis-element reporter, Attagene multiplex mRNA; actives raise or lower the signal
Procedure, shortened: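 HepG2 cells transiently transfected with multiplexed cis-element reporter units measure endogenous GATA activity; after 24 h compound exposure, reporter mRNA quantified by RT-PCR and capillary electrophoresis. Changes fitted in both directions vs DMSO.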

[10] = target: Transcription factor E2F1 (Homo sapiens) (UniProt Q01094); experiment: ATG_E2F_CIS: Attagene CIS-FACTORIAL HepG2 Assay for human E2F Transcription Factor 1 (AID 2282935); details: HepG2 Attagene cis-reporter, E2F reporter RNA transcripts; actives raise or lower the signal
Procedure, shortened: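 Cis-element reporter mRNA induction in transiently transfected HepG2, 24 h exposure. Activity fitted in both directions relative to DMSO negative control.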

Measured: AC50

Transcription factor E2F1 (Homo sapiens), sequence (Q01094 whole entry, looked up): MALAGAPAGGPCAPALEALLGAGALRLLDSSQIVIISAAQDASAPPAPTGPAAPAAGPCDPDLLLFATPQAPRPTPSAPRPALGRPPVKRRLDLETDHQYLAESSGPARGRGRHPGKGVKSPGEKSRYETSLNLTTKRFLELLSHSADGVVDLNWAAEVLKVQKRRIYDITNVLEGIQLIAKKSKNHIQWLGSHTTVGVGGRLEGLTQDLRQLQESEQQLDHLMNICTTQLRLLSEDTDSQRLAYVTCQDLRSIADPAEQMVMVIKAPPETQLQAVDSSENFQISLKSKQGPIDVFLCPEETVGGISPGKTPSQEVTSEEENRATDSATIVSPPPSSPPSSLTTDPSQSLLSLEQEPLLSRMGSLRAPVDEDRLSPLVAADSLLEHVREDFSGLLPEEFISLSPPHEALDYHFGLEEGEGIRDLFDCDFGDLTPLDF
Hepatocyte nuclear factor 3-beta (Homo sapiens), sequence (Q9Y261 whole entry, looked up): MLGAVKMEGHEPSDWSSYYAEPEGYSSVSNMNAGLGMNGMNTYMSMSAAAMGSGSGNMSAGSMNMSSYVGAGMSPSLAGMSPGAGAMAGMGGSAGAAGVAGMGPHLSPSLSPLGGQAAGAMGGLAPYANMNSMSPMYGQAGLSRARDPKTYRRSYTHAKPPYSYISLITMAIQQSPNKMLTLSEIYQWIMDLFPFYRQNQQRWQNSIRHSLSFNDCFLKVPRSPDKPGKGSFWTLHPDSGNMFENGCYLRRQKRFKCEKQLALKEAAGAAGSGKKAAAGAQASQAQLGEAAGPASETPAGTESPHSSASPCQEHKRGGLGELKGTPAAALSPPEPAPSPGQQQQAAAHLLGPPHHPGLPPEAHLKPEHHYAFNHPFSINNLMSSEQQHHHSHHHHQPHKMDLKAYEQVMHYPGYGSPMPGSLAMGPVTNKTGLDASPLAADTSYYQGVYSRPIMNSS

c1ccc2c(c1)-c1cccc3c1c-2cc1ccccc13
active: [5] 929 nM
inactive: [1] | [2] | [3] | [4] | [5] | [6] | [7] | [8] | [9]

CCCCCCCCCCCCCCCCOS(=O)(=O)O
active: [1] 25.8 µM
not listed: [5]
inactive: all other assays above

CCCCC(CC)C(=O)OCCOCCOCCOC(=O)C(CC)CCCC (configuration not stated)
not listed: [5]
inactive: all other assays above

OCCNCCO
not listed: [10]
inactive: all other assays above

OCc1c[nH]c2ccccc12
active: [5] 8.17 µM [middle of 5 runs] | [7] 1.72 µM and 512 nM and 1.85 µM
inactive: [1] | [2] | [3] | [4] | [6] | [7] | [8] | [9]

CCCCN1C(=O)[C@@H]([C@H](O)C2CCCCC2)NC(=O)C12CCN(Cc1ccc(Oc3ccc(C(=O)O)cc3)cc1)CC2
not listed: [5]
inactive: all other assays above

OC[C@H]1O[C@@](CO)(O[C@H]2O[C@H](CO)[C@@H](O)[C@H](O)[C@H]2O)[C@@H](O)[C@@H]1O
not listed: [10]
inactive: all other assays above

CCCCCCCCCC
active: [9] 0.033 µM
not listed: [10]
inactive: all other assays above

OC(CCl)CCl
not listed: [5]
inactive: all other assays above

O=C1CN(N=Cc2ccc([N+](=O)[O-])o2)C(=O)N1
active: [5] 27600 nM
not listed: [10]
inactive: all other assays above

O=c1[nH]cnc2c1ncn2[C@H]1CC[C@@H](CO)O1
not listed: [5]
inactive: all other assays above

Cn1cc[nH]c1=S
not listed: [5] | [7]
inactive: all other assays above

O=C(N[C@H](CO)[C@H](O)c1ccc([N+](=O)[O-])cc1)C(Cl)Cl
not listed: [5]
inactive: all other assays above

FC(F)=C(F)C(F)(F)C(F)(F)C(F)(F)C(F)(F)C(F)(F)C(F)(F)F
not listed: [10]
inactive: all other assays above

O=C(O)c1cccc(C[C@@H]2COc3ccc(OCc4nc5cc(F)ccc5s4)cc3[C@@H]2O)c1
active: [1] 66.9 µM
not listed: [5]
inactive: all other assays above

NC(=O)N(O)[C@@H]1COc2cc(OCc3ccccc3)ccc21
not listed: [5]
inactive: all other assays above

Cc1ncc([C@@H](CCCCCCc2ccc3c(n2)NCCC3)CC(=O)O)cn1
not listed: [5] | [10]
inactive: all other assays above

C[Si](C)(C)C(F)(F)C(F)(F)C(F)(F)F
not listed: [10]
inactive: all other assays above

Cn1c(=O)c2[nH]cnc2n(C)c1=O
not listed: [10]
inactive: all other assays above

OCCC(F)(F)C(F)(F)C(F)(F)C(F)(F)F
not listed: [5] | [10]
inactive: all other assays above

O=C(O)c1ccc2c(c1)nc(C(=O)NC1CCN(C3CC3)CC1)n2Cc1cc(-c2ccc(Cl)s2)on1
not listed: [10]
inactive: all other assays above

FC(F)(F)COC(OCC(F)(F)F)OCC(F)(F)F
not listed: [5] | [10]
inactive: all other assays above

c1ccc2ncccc2c1
not listed: [10]
inactive: all other assays above

CCCCCOC(C)=O
not listed: [5] | [10]
inactive: all other assays above

O=C(Cl)C(F)(F)C(F)(F)C(F)(F)C(=O)Cl
not listed: [10]
inactive: all other assays above

OC(O)(C(F)C(O)(O)C(F)(F)F)C(F)(F)F
not listed: [5] | [10]
inactive: all other assays above

OCCOCCOCCO
not listed: [5] | [10]
inactive: all other assays above

CCOc1ccc2[nH]cc(C(=O)NCc3ccccc3)c(=O)c2n1
not listed: [5] | [10]
inactive: all other assays above

COS(C)(=O)=O
not listed: [5] | [10]
inactive: all other assays above

C=CCc1cc(S(=O)(=O)c2ccc(O)c(CC=C)c2)ccc1O
active: [1] 55.6 µM | [3] 45.8 µM
not listed: [5] | [10]
inactive: all other assays above

NC(=O)NN=Cc1ccc([N+](=O)[O-])o1
active: [1] 113 µM
not listed: [5] | [10]
inactive: all other assays above

CC(C)c1nnc2ccc(-c3ocnc3-c3cc(F)ccc3F)cn12
not listed: [10]
inactive: all other assays above

Cc1cccc(O)c1C
not listed: [5] | [10]
inactive: all other assays above

CNC(C)=O
not listed: [5] | [10]
inactive: all other assays above

CCCCOC(=O)c1ccccc1
not listed: [5] | [10]
inactive: all other assays above

CCN(CC)C(=S)SSC(=S)N(CC)CC
inactive: [2] | [4] | [5]
active: [1] 18.9 µM | [3] 125 µM | [6] 158 µM | [8] 152 µM | [9] 158 µM

COc1cc(C(C)C)c2c(c1)S(=O)(=O)N(COc1cc(=O)n3cccc(OCCN4CCCCC4)c3n1)C2=O
active: [2] 12.3 µM | [3] 2.75 µM | [6] 2.02 µM | [9] 14.1 µM
not listed: [10]
inactive: all other assays above

S=P(N1CC1)(N1CC1)N1CC1
not listed: [5] | [10]
inactive: all other assays above

CCn1nc(C)c2c1C(=O)NCC(c1ccc(O)cc1)=N2
not listed: [5] | [10]
inactive: all other assays above

NNC(=O)c1ccncc1
not listed: [5] | [10]
inactive: all other assays above

CC1(C)C(=O)N(Cl)C(=O)N1Cl
not listed: [5] | [10]
inactive: all other assays above

CC[C@H](C)C(=O)O[C@H]1C[C@H](O)C=C2C=C[C@H](C)[C@H](CC[C@@H](O)C[C@@H](O)CC(=O)O)[C@H]21
not listed: [5] | [10]
inactive: all other assays above

O=S(=O)(O)c1ccc(N=Nc2c(O)ccc3cc(S(=O)(=O)O)ccc23)cc1
not listed: [10]
inactive: all other assays above

CC(C)C(=O)Nc1ccc([N+](=O)[O-])c(C(F)(F)F)c1
not listed: [5] | [10]
inactive: all other assays above
